According to PubChem BioAssay (Tox21):
Values joined by “and” are separate entries in the source; they are usually repeats but may differ in a detail not shown here. Identical values can stand only once. Inconclusive results are not listed. A call without a number means that no potency is given here. Unmarked numbers belong to inactive results. Active and inactive are the calls of the source. Calls come from the whole dose curve; as a rule, active = well fitted inhibition curve with a large enough effect in the repeat runs; inconclusive = weak or mixed curves; inactive = no such curve, though single readings can be large or run the other way.

Target: Cytochrome P450 2C19 (Homo sapiens) (UniProt P33261)
Assay: Cytochrome P450 Family 2 Subfamily C Member 19 (CYP2C19) small molecule antagonists: luciferase reporter qHTS assay (AID 1671197); note: nearly all actives have a fitted effect of over 65% in size
Conditions: P450-Glo CYP2C19 enzyme, luciferin luminescence, 1 h; series mostly up to 115 µM
From the text: National Center for Advancing Translational Sciences [NCATS]
U.S. Environmental Protection Agency [EPA]
National Institutes of Environmental Health Sciences [NIEHS]
National Toxicology Program [NTP]
U.S. Food and Drug Administration [FDA]
Cytochrome P450 (CYP) enzymes are membrane-bound hemeproteins that play a key role in metabolism of drugs and xenobiotics. Evaluation of the effect of chemicals on CYP isozymes is useful to minimize the adverse drug reactions and toxicities in drug development process. Tox21 chemicals were tested for their effect on CYP enzyme activities by using P450-Glo (TM) screening systems (Promega Corporation, Madison, WI). These systems provide a luminescent method containing proluciferin substrates and are converted to luciferin products by CYP isozymes. The luciferin products formed are detected with a luciferin detection reagent, and the amount of light produced is proportional to CYP activity. P450-Glo (TM) CYP2C19 screening system (Catalog. No. V9880) was used to detect the compounds that interfere in CYP2C19 activity. The positive control compound used for CYP2C19 assay is ketoconazole (Sigma-Aldrich, St. Louis, MO).
Tox21 Assay Protocol Summary:
Two ul of enzyme-substrate mix was dispensed into medium binding white/solid 1536-well plates (Greiner Bio-One North America Inc., Monroe, NC) using a BioRaptr Flying Reagent Dispenser (FRD, Beckman Coulter, Brea, CA). Compounds dissolved in DMSO and positive control (ketoconazole) were transferred to the assay plates at 23 nl using a Pintool station (Wako, San Diego, CA). The assay plates were incubated at room temperature for 10 min. Then 2 ul of NADPH regeneration solution was added to each well of the assay plates using an FRD and incubated at 37C for 1 h. The reaction was stopped by adding 4 ul of detection reagent using an FRD and after 20 min incubation at room temperature the luminescence signal was measured using a ViewLux plate reader (Perkin Elmer, Shelton, CT). Data were expressed as relative luminescence units.
Potency is the fitted concentration of half-maximal effect.

Cytochrome P450 2C19 (Homo sapiens), sequence (P33261 whole entry, looked up): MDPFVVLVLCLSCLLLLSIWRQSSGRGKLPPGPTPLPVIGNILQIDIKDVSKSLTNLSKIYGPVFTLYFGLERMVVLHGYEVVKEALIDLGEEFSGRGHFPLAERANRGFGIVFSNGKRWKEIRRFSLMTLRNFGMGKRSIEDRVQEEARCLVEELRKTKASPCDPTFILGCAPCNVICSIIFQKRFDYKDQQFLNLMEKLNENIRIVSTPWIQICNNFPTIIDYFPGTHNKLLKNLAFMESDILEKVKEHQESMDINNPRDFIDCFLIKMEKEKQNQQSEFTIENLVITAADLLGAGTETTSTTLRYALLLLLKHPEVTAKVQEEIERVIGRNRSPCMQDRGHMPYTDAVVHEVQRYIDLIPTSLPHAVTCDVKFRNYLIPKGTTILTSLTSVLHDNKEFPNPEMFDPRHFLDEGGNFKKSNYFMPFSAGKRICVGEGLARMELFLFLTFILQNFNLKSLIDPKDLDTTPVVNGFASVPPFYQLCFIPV

| Structure (SMILES) | Potency | activity change, negative = inhibition |
| --- | --- | --- |
| CCCCC(CC)CN1CN(CC(CC)CCCC)CC(C)(N)C1 (stereo not given) | inactive |  |
| O=S(=O)(O)c1ccc(Nc2nc(Nc3ccc(/C=C/c4ccc(Nc5nc(Nc6ccc(S(=O)(=O)O)cc6)nc(N(CCO)CCO)n5)cc4S(=O)(=O)O)c(S(=O)(=O)O)c3)nc(N(CCO)CCO)n2)cc1 | inactive |  |
| O=S(=O)(O)c1ccccc1/C=C/c1ccc(-c2ccc(/C=C/c3ccccc3S(=O)(=O)O)cc2)cc1 | inactive |  |
| CCCCCCCC | inactive |  |
| COC(=O)C1=C(C)NC(C)=C(C(=O)OCCN2CCN(C(c3ccccc3)c3ccccc3)CC2)C1c1cccc([N+](=O)[O-])c1 (stereo not given) | 2.45 µM (active) |  |
| c1ccsc1 | inactive |  |
| CNc1ccc([N+](=O)[O-])cc1 | 35.7 µM (active) |  |
| O=c1[nH]c(=O)n([C@H]2C[C@H](O)[C@@H](CO)O2)cc1F | inactive |  |
| CCCCCc1ccc(Cl)cc1 | inactive |  |
| O=C(/C=C/c1ccccc1)OC/C=C/c1ccccc1 | 35.6 µM (active) |  |
| C=Cc1cccc(C)c1 | inactive |  |
| O=C(Oc1ccccc1)Oc1ccccc1 | 79.3 µM (active) |  |
| COc1c(C)c2c(c(O)c1C/C=C(\C)CCC(=O)OCCN1CCOCC1)C(=O)OC2 | inactive |  |
| CC(C)Cn1cnc2c(N)nc3ccccc3c21 |  | 10.1% [at 23.6 µM] |
| O=[N+]([O-])c1ccc(O)cc1C(F)(F)F | inactive |  |
| Cc1c(N)cccc1C(F)(F)F | inactive |  |
| C=C(C)c1cccc(C(=C)C)c1 | inactive |  |
| C#CC1(O)CC[C@H]2[C@@H]3CCC4=CCCC[C@@H]4[C@H]3CC[C@@]21C (stereo not given in full) | 7.96 µM (active) and 11 µM (active) |  |
| CN1CCCCC1CCN1c2ccccc2Sc2ccc(S(C)=O)cc21 (stereo not given) | inactive |  |
| Cc1cc(C(C)(C)C)c(O)c(C)c1Cn1c(=O)n(Cc2c(C)cc(C(C)(C)C)c(O)c2C)c(=O)n(Cc2c(C)cc(C(C)(C)C)c(O)c2C)c1=O | 6.33 µM (active) |  |

| Structure (SMILES) | Potency | activity change, negative = inhibition |
| --- | --- | --- |
| Nc1cc(Cl)c(O)c(Cl)c1 | 20 µM (active) |  |
| Nc1nc(-c2ccccc2)cs1 | 5.01 µM (active) |  |
| FC(F)(F)c1cccc(Cl)c1 | 69.7 µM (active) |  |
| O=c1oc2cc(O)ccc2c2oc3cc(O)ccc3c12 | 76.4 µM (active) |  |
| CC(C)OC(=O)C(O)(CC(=O)O)CC(=O)O | 35.6 µM (active) |  |
| CCCCCCCCCCCCOC(=O)c1ccc(O)cc1 | 4.02 µM (active) |  |
| Nc1ccc(C(=O)O)c(O)c1 | inactive |  |
| Cc1ccc(C(=O)O)cc1 | inactive |  |
| O=C(O)c1cccc(C(F)(F)F)c1 | inactive |  |
| CC(=O)CC(=O)Nc1ccc(S(=O)(=O)O)cc1 | inactive |  |
| OC1CCCc2ccccc21 (stereo not given) | inactive |  |
| CC/C=C\CCCCCO | inactive |  |
| Cc1ccc(-c2ccccc2)cc1 | inactive |  |
| NC(=O)c1cccc([N+](=O)[O-])c1 | inactive |  |
| CCC(COC(=O)CCS)(COC(=O)CCS)COC(=O)CCS | 5.64 µM (active) |  |
| [Cu+] | 2.24 µM (active) |  |
| CC1(C)CCC[C@]2(C)[C@H]3CC(=O)O[C@]3(C)CC[C@@H]12 | 39.9 µM (active) |  |
| CN(C)CCN1CCN(c2cccc(Cl)c2)C1=O | inactive |  |
| O=C1CCc2cc(OCCCCc3nnnn3C3CCCCC3)ccc2N1 | inactive |  |
| CC(C)(C)NSc1nc2ccccc2s1 | 32.2 µM (active) |  |
